Experimental findings from PubChem BioAssay are described below.

Assay [1] in a line: resazurin metabolic signal in HepG2 cells – cell-based, resazurin fluorescence, 24 h, PK04 Diversity Set, profiling panel (AID 1172). The note with it: HepG2 viability, higher = more signal. (In general: Alamar Blue is a resazurin reagent that responds to reducing activity.)
Assay [2] in a line: budding yeast growth changes without added modifier – OD600, strain BY4716, 24 h, basal condition, primary screen (AID 1173). To be noted: S. cerevisiae BY4716 growth, OD600, 24 h; higher = more signal, called active from +8 up or from −8 down.
A short description of assay [3]: viability profiling in MM1S myeloma cells – cell-based, resazurin fluorescence, basal, 24 h, PK04 Diversity Set, profiling panel (AID 1174).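 Also: MM1S multiple myeloma cell line.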 The note with it: higher = more signal, called active from +8 up or from −8 down.
In assay [4] the target is Dihydroorotate dehydrogenase (quinone), mitochondrial (Plasmodium falciparum (isolate 3D7)) (UniProt Q08210). In words: inhibition of P. falciparum DHODH – biochemical, C-terminal His tag, absorbance 600 nm, primary screen (AID 1175).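 Also: recombinant parasite enzyme with a five histidine tag at its C terminus.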 The note with it: PfDHODH enzyme, DCIP absorbance 600 nm; higher = more signal, called active from +8 up or from −8 down.
Dihydroorotate dehydrogenase (quinone), mitochondrial (Plasmodium falciparum (isolate 3D7)), sequence (Q08210 whole entry, looked up): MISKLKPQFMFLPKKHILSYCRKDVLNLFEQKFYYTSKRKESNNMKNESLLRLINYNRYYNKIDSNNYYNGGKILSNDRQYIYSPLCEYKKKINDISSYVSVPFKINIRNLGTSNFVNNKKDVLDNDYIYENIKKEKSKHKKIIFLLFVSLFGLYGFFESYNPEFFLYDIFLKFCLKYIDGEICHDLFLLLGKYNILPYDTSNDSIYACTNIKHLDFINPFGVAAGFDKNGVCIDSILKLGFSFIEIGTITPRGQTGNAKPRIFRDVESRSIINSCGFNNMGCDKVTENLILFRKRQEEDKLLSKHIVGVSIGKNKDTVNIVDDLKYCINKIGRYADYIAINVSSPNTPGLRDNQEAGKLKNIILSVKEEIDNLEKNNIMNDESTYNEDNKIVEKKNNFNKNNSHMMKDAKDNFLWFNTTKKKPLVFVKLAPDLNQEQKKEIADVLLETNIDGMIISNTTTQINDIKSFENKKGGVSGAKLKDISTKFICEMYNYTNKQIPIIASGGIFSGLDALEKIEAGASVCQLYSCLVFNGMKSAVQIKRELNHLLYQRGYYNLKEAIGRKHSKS
A short description of assay [5]: inhibition of PAO1 biofilm formation – strain PAO1, LB-PBS medium, absorbance 600 nm, primary screen (AID 1176). To be noted: P. aeruginosa PAO1 growth/biofilm, A600, 12 h; higher = more signal.
Assay [6] can be described thus: growth modulation of vineyard yeast isolate – strain RM11-1a, OD600, basal, 24 h, primary screen (AID 1177).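 Also: cultures grown under basal conditions with no added stressor.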 The note with it: S. cerevisiae RM11-1a growth, OD600, 24 h; higher = more signal, called active from +8 up or from −8 down.
Assay [7] is described as follows: growth of efflux-deficient E. coli DRC39 – strain DRC39, OD650, 24 h, E. coli filamentation inducers, primary screen (AID 1178).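 Also: growth measured as culture turbidity by optical density at 650 nm.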 To be noted: E. coli DRC39 acrAB, higher = more signal, called active from +8 up or from −8 down.
Assay [8] is described as follows: growth of efflux-deficient E. coli DRC39 – strain DRC39, OD650, 48 h, E. coli filamentation inducers, primary screen (AID 1179).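 Also: screen aims at cell division blockers that make cells filament.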 To be noted: E. coli DRC39 delta-acrAB growth, higher = more signal, called active from +8 up or from −8 down.
Assay [9] can be described thus: viability profiling in RPMI8226 myeloma cells – cell-based, resazurin fluorescence, basal, 24 h, PK04 Diversity Set, profiling panel (AID 1180).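 Also: RPMI8826 multiple myeloma cell line at 5000 cells per well.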 To be noted: higher = more signal.
The target in assay [10] is E3 ubiquitin-protein ligase XIAP (Homo sapiens) (UniProt P98170). Put plainly: small molecules binding XIAP protein – biophysical, small-molecule microarray, fluorescence 635 nm, primary screen (AID 1181).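 Also: score merges 667 nm emission and signal to noise over triplicate slides.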 To be noted: higher = more signal.
E3 ubiquitin-protein ligase XIAP (Homo sapiens), sequence (P98170 whole entry, looked up, the tested form may be a part): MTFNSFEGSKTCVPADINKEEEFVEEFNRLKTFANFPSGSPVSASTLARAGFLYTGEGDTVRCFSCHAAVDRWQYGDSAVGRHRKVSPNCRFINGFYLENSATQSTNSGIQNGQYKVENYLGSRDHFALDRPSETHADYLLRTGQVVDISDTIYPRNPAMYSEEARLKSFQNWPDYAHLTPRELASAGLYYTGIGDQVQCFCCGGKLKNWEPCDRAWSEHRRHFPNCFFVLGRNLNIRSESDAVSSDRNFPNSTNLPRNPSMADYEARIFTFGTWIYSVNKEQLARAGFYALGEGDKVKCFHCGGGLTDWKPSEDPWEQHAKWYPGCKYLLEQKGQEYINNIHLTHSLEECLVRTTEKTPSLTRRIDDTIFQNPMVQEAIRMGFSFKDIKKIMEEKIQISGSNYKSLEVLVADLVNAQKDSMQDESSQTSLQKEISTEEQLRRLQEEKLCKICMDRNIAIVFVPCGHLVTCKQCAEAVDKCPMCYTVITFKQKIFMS
For assay [11], the system named is XIP peptide (Xip251-270) binding. In words: XIP fragment 251-270 binding compounds – biochemical, small-molecule microarray, fluorescence 635/667 nm, 0.1 µg/mL protein, primary screen (AID 1182). The note with it: fluorescent protein binding, 635 nm, higher = more signal, called active from +8 up or from −8 down.
The next assay concerns XIP peptide (Xip251-270). Put plainly: compounds binding XIP fragment 251-270 – biochemical, small-molecule microarray, fluorescence 635/667 nm, 0.5 µg/mL protein, primary screen (AID 1183). The note with it: fluorescence 635 nm, higher = more signal.
Assay [12] can be described thus: blood-stage malaria parasite viability loss – strain 3D7, DAPI fluorescence, 100 nL, primary screen (AID 1184).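 Also: parasites grown inside human red blood cells in medium with human serum.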 To be noted: P. falciparum 3D7 growth, 3 d, higher = more signal.
The target in assay [13] is Homeobox protein Hox-A13 (Mus musculus) (UniProt Q62424). In words: disruptors of Hoxa13 oligonucleotide interaction – biochemical, fluorescence polarization, labeled oligonucleotide, primary screen (AID 1185). To be noted: Hoxa13:DNA binding, 15 min, higher = more signal, called active from +8 up or from −8 down. Background: In fluorescence polarisation assays a small probe gives low polarisation when free and higher when bound to something large.
Homeobox protein Hox-A13 (Mus musculus), sequence (Q62424 whole entry, looked up): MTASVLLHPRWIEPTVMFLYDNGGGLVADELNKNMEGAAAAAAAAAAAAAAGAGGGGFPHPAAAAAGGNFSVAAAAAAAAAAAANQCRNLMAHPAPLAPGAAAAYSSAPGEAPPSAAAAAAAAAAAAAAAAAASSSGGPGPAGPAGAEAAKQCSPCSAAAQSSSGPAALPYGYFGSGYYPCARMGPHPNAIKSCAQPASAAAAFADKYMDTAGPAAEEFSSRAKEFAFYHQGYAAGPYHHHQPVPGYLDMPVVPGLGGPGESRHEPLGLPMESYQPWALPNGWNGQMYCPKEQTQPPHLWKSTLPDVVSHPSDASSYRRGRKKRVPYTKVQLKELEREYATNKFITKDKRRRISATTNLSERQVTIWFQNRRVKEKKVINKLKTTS

The nature of assay [14]: blockers of DNA damage checkpoint Chk1 activation – imaging, HeLa, hydroxyurea, phospho-Chk1 antibody, percent positive cells, primary screen (AID 1186). To be noted: hydroxyurea-induced phospho-Chk1 immunofluorescence imaging, higher = more signal.
Assay [15] is described as follows: blockers of DNA damage checkpoint Chk1 activation – imaging, HeLa, hydroxyurea, phospho-Chk1 nuclear intensity, primary screen (AID 1187). The note with it: hydroxyurea-induced phospho-Chk1 immunofluorescence imaging, higher = more signal.

Activity calls are given as the source filed them. Unless noted, no rule for the calls is given here.

For the compound `C=CC[C@@H](OC(=O)Nc1ccc(SC)cc1)c1ccc(O)c(F)c1`, the z-score in assay [1] is -0.227; in [2], -15.5 (active); in assay [3], -2.32 (inactive); in [5], 1.57 (inactive); in assay [6], -6.97 (inactive); in assay [7], 1.75 (inactive). The z-score in assay [8] was 1.38 (inactive); in assay [9], -0.872; in assay [12], -0.671; in [13], -1.19 (inactive); in [14], -0.12 (inactive); in assay [15], 0.539 (inactive). Besides, the composite z-score in assay [4] is -1.9 (inactive); in assay [10], -0.02; in assay [11], 0.452 (inactive); in the assay on XIP peptide (Xip251-270), 0.257.

Turning to `COc1ccc([C@H]2OC[C@@H]3C[C@H](Cc4ccccc4)C(=O)N32)cc1`, the z-score was -0.195 in assay [1]; -3.69 (inactive) in assay [2]; 0.229 (inactive) in assay [3]; -0.145 (inactive) in assay [5]; 0.248 (inactive) in [6]; -0.278 (inactive) in [7]. Moreover, the z-score is -0.818 (inactive) in [8]; -0.627 in [9]; 0.877 in assay [12]; -0.716 (inactive) in [13]; 0.311 (inactive) in [14]; 0.0211 (inactive) in assay [15]. Further, the composite z-score in [4] is -0.0327 (inactive); in assay [10] it was -0.152; in assay [11], -0.299 (inactive); with XIP peptide (Xip251-270) it was 0.0713.

In the case of `CCN(CC)c1ccc(N2CC=CC34O[C@@H]5/C=C\CCCOC(=O)C5[C@H]3C(=O)N(C(C)CO)[C@@H]4C2=O)cc1` (some centres undefined), the z-score was 0.242 in assay [1]; -0.566 (inactive) in [2]; 0.516 (inactive) in assay [3]; -0.14 (inactive) in assay [5]; -0.355 (inactive) in assay [6]; 1.9 (inactive) in assay [7]. The z-score in assay [8] was 1.92 (inactive); in assay [9] it was 0.778; in assay [12], 0.226; in assay [13], -5.97 (inactive); in assay [14], 0.296 (inactive); in assay [15] it was 0.804 (inactive). Further, the composite z-score was -2.25 (inactive) in [4], 0.115 in assay [10], -0.322 (inactive) in assay [11] and 0.213 in the assay on XIP peptide (Xip251-270).

Take `COc1ccc([Si](C)(C)[C@H]2[C@H](CC(=O)N(CCO)Cc3ccccc3)O[C@@]3(C(=O)N(C)c4c(Br)cc(C)cc43)[C@@H]2C)cc1`: the z-score in [1] was -1.86; in [2] it was -2.5 (inactive); in assay [3] it was -2.84 (inactive); in [5] it was 1.94 (inactive); in [6] it was 0.257 (inactive); in [7], 1.32 (inactive). Further, the z-score is 0.677 (inactive) in [8]; -5.31 in assay [9]; -2.08 in assay [12]; -6.1 (inactive) in [13]; -1.82 (inactive) in [14]; -1.22 (inactive) in assay [15]. Besides, the composite z-score in [4] was -0.474 (inactive); in [10], 0.868; in assay [11] it was 0.159 (inactive); with XIP peptide (Xip251-270) it was 0.334.

Regarding `[N-]=[N+]=Nc1ccccc1C[C@]1(C(=O)N2CCOCC2)COC(c2ccc(OCCCO)cc2)=N1`, the z-score in assay [1] is 1.27; in assay [2], -3.78 (inactive); in [3], 0.632 (inactive); in assay [5], -0.537 (inactive); in [6], -0.85 (inactive); in assay [7], 1.08 (inactive). For the same compound, the z-score in assay [8] is 0.906 (inactive); in assay [9], 1.02; in assay [12], -2.03; in assay [13], -6.82 (inactive); in assay [14], -0.488 (inactive); in assay [15], -0.338 (inactive). For the same compound, the composite z-score in [4] is 0.265 (inactive); in [10] it was 0.138; in assay [11] it was 0.373 (inactive); in the assay on XIP peptide (Xip251-270), 0.666.

Regarding `CCCCC(O)C1C=CC2C(=O)N(C)C(=O)C2N1N(c1ccccc1)c1ccccc1` (centres undefined), the z-score was -0.682 in assay [1]; 0.512 (inactive) in assay [2]; -1.65 (inactive) in assay [3]; 1.26 (inactive) in assay [5]; 0.46 (inactive) in assay [6]; -0.447 (inactive) in [7]. The z-score in assay [8] was -0.251 (inactive); in assay [9], -1.05; in assay [12], 1.01; in assay [13], -4.42 (inactive); in assay [14], -0.0768 (inactive); in assay [15], -0.691 (inactive). Moreover, the composite z-score was -0.226 (inactive) in [4], 0.001 in assay [10], 0.289 (inactive) in [11] and 0.771 in the assay on XIP peptide (Xip251-270).

Consider `O=C(NCCN1CCOCC1)[C@@H]1c2ccccc2C(=O)N(Cc2ccccc2Cl)[C@H]1c1ccc(CO)cc1`, for which the z-score in assay [1] is -0.0211; in assay [2] it was 0.199 (inactive); in [3] it was -1.21 (inactive); in assay [5], 0.0993 (inactive); in [6], 0.593 (inactive); in assay [7] it was 0.447 (inactive). The z-score was 0.865 (inactive) in assay [8]; -0.831 in assay [9]; -0.879 in assay [12]; -4.26 (inactive) in [13]; -0.0685 (inactive) in assay [14]; 0.227 (inactive) in [15]. The composite z-score in assay [4] was -0.0473 (inactive); in assay [10], 0.0178; in assay [11], -0.121 (inactive); with XIP peptide (Xip251-270), -0.209.

`CC(=O)N1CC2(CC2)CC1c1ccccc1` (centres undefined): the z-score in [1] is -0.603; in [2] it was 1.12 (inactive); in assay [3] it was -1.89 (inactive); in [5], 0.535 (inactive); in assay [6], 0.0303 (inactive); in [7], -0.88 (inactive). Also, the z-score was -0.206 (inactive) in assay [8]; -1.36 in [9]; -0.0608 in assay [12]; -1.06 (inactive) in assay [13]; 0.465 (inactive) in assay [14]; 0.444 (inactive) in assay [15]. The composite z-score in assay [4] is -0.448 (inactive); in assay [10] it was 0.0116; in assay [11], 0.485 (inactive); in the assay on XIP peptide (Xip251-270), 0.915.

`O=C(O)[C@@H]1[C@@H]2C(=O)N(c3ccccc3)C(=O)[C@@H]2C[C@@H]1Sc1ccccc1`: the z-score in [1] is -0.303; in assay [2] it was 0.308 (inactive); in assay [3] it was -0.832 (inactive); in assay [5], 0.546 (inactive); in [6], 1.48 (inactive); in [7] it was -0.719 (inactive). Further, the z-score is -1.3 (inactive) in assay [8]; -1.09 in [9]; 0.0183 in [12]; -2.65 (inactive) in assay [13]; 0.701 (inactive) in assay [14]; -0.162 (inactive) in assay [15]. The composite z-score in assay [4] was 1.2 (inactive); in [10], -0.0907; in [11], -0.213 (inactive); with XIP peptide (Xip251-270), 0.463.
